Experimental data published in ChEMBL document CHEMBL3988442, “University of Dundee, Small-Polar-MMV Screening Library” (2021).
Among all 48,000 compounds or so, about 13,000 (27%) showed an effect of 50% or more. The list shows a part of the results.

Test system: Wolbachia pipientis
Assay: Anti-Wolbachia Cell-Based Screen
Assay type: functional
Parameters: scale not given: in the data most compounds retested in dose-response had high values
Settings: 5 µM

| SMILES | Percent Effect [%] |
| --- | --- |
| O=C(O)C(F)(F)F.O=C(c1ccncc1)N1CCCn2nnc(COCCO)c2C1 | 26.37 |
| COC(=O)C(NC(=O)C1CCCC1)c1cc(F)ccc1F (stereo not drawn) | 111.2 |
| c1csc(CN2CCC3(CC2)COCCN3CC2CC2)n1 | -11.56 |
| COc1cc(NCC(c2ccccn2)N(C)C)ncn1 (stereo not drawn) | 0.2576 |
| COc1ccccc1OCC(=O)NCC(O)(c1ccccc1)C1CC1 (stereo not drawn) | -11.16 |
| Cc1cnc(N(C)CCCc2cnn(C)c2)nc1N(C)C | 116.9 |
| O=c1nc(SCc2ccncc2)c2c(n1CCO)CCCC2 | -12.21 |
| CC1CCCN1Cc1cccc(C(=O)Nc2ccc3c(c2)CCC3=O)c1 (stereo not drawn) | 51.3 |
| Cn1cnnc1C1CCCN(c2nc3ccccc3o2)C1 (stereo not drawn) | -0.3699 |
| O=C(c1cc(Cl)c2c(c1)OCO2)N1CCCC(n2ccnc2)C1 (stereo not drawn) | 1.53 |
| COc1cc(N2CCC3(CCN(Cc4csc(C)n4)C3)CC2)ncn1.O=C(O)C(F)(F)F | 133.8 |
| O=C(O)[C@@H]1CN(CCOCCO)C[C@H]1c1ccccc1 | -10.46 |
| O=C(c1cn(-c2cc(N3CCSCC3)ncn2)cn1)N1CCSCC1 | 23.31 |
| COC(=O)C1CN(Cc2ccn(-c3ccc(F)cc3)n2)C[C@@H](C)O1 (stereo partly drawn) | -6.737 |
| Cc1cccc(C(C(=O)NCCCc2ccncc2)N(C)C)c1 (stereo not drawn) | -9.46 |
| CCCC(C)N(C)Cc1nnc(-c2ccco2)o1 (stereo not drawn) | -4.256 |
| O=S1(=O)C[C@@H]2[C@H](C1)N(Cc1ncc[nH]1)CCN2CC1CC1 | -14.64 |
| CN(C)c1ncccc1CNC(=O)NCc1ccc(Cl)s1 | 103.5 |
| CC(C)c1ncc2c(n1)CN(Cc1nc(-c3ccoc3)no1)CC2 | -5.396 |
| O=C(O)c1cc(-c2ccoc2)cc(S(=O)(=O)NC2CC2)c1 | 13.87 |
| CCn1c(C)nnc1CN(C)C1CCN(CCCOC)C1 (stereo not drawn) | 0.6511 |
| Cc1nccn1C1CCCN(C(=O)Cc2cn3ccccc3n2)C1 (stereo not drawn) | 129.5 |
| O=C(CCC1CCCO1)NS(=O)(=O)c1ccc(Cl)cc1 (stereo not drawn) | -0.06204 |
| Cn1cc(CN2CCC[C@]3(C[C@H](Oc4ncccc4F)CO3)C2)cn1.O=C(O)C(F)(F)F.O=C(O)C(F)(F)F | 108.2 |
| CC1(C)CN(Cc2ccncc2)CCS1(=O)=O | 93.26 |
| O=C(NCc1cc2n(n1)CCCN(Cc1ccc(CO)o1)C2)C1CCC1 | -16.23 |

| SMILES | Percent Effect [%] |
| --- | --- |
| CC(NC(=O)c1ccc(C(N)=O)cc1)c1cccc(N2CCOC2=O)c1 (stereo not drawn) | 7.135 |
| CN(C)C(=O)c1n[nH]c2c1CN(CC1CCCCC1)C2.O=C(O)C(F)(F)F.O=C(O)C(F)(F)F | 93.81 |
| O=C(NCC(F)(F)F)c1coc(COc2cccc(F)c2)n1 | -8.912 |
| CN1CCN(C(=O)c2ccc(Cn3cc(Br)cn3)cc2)CC1 | -6.635 |
| Cc1nc(CN(C)CC2CCCN2c2cccnn2)nc2ccccc12 (stereo not drawn) | 6.947 |
| CCN(CC)S(=O)(=O)N(C)Cc1ccncc1 | -6.423 |
| CC(=O)N1N=C(c2ccco2)OC1C(=O)NCC(C)C (stereo not drawn) | 108.9 |
| CN(C)C[C@H]1OC[C@@H]2CCN(S(=O)(=O)c3ccccc3)C[C@@H]21.O=C(O)C(F)(F)F | -5.753 |
| N[C@@H]1CCN(Cc2ccc(-c3nc(-c4cccnc4)cc(=O)[nH]3)cc2)C1 | 4.047 |
| Cn1cnnc1C1CCCN(C(=O)c2ccc3c(c2)OCCO3)C1 (stereo not drawn) | -7.071 |
| COc1ccc(C(=O)N2CC(=O)N(C3CCC3)CC(O)C2)c(OC)c1 (stereo not drawn) | 143.6 |
| CNC(=O)c1nc(COc2c(C)occc2=O)no1 | 98.73 |
| Cc1nccn1CCC1CCN(c2ccncn2)CC1 | -24.71 |
| CCc1noc(C(C)N2CCCN(Cc3noc(C4CC4)n3)CC2)n1 (stereo not drawn) | 8.614 |
| Cc1ccc(CN2Cc3nccn3CC(Cn3cccn3)C2)s1.O=C(O)C(F)(F)F (stereo not drawn) | 93.7 |
| CCC(=O)N1CCC2(CC1)CN(CCO)Cc1ccccc12.O=C(O)C(F)(F)F | 102.3 |
| Cc1cncc(C2CCCN2CC(N)=O)n1 (stereo not drawn) | 143.4 |
| CC(C)n1cc(CN2CCCN(C(=O)CC3CCCO3)CC2)cn1 (stereo not drawn) | 115.9 |
| O=C(c1cnc(-c2ncccn2)s1)N1CCCC(n2cccn2)C1 (stereo not drawn) | 84.63 |
| CC(C)c1nsc(N2CCOC3(CCCC3)C2)n1 | -27.55 |
| CCC1CN(c2nnc(C)c(C)c2C#N)CCO1 (stereo not drawn) | -3.23 |
| O=C(c1ccc(N2CCCC2)nn1)N1CCCc2ccc(F)cc21 | -11.11 |
| CNc1cncc(C2CCCN2C(=O)c2ccc3c(c2)OCCO3)n1 (stereo not drawn) | 121 |
| COCC1CN(C(=O)Nc2cc(Cl)ccc2F)CCO1 (stereo not drawn) | -13.77 |
| CC(C)n1nc(CN2CCOCC2)c2c1CN(Cc1ccsc1)C2.O=C(O)C(F)(F)F.O=C(O)C(F)(F)F | -3.193 |
| CNC(=O)c1cc2c(nc1NCC1CC1)CCN(c1ccncn1)CC2.O=C(O)C(F)(F)F | -1.556 |

| SMILES | Percent Effect [%] |
| --- | --- |
| N#Cc1ncn(CCC(=O)Nc2c(Cl)cccc2Cl)n1 | -3.932 |
| O=C(O)C(F)(F)F.c1cnc(N2C[C@@H]3COC[C@]3(COCC3CCCC3)C2)nc1 | 99.14 |
| CCOCCNC(=O)C(CCSC)NC(=O)c1ccc2ccccc2n1 (stereo not drawn) | 5.309 |
| O=C(O)C(F)(F)F.O=C(c1ccc(F)cc1)N1C[C@H]2CCC[C@@]2(COCc2ccncc2)C1 | 3.034 |
| CC1(CCC(=O)N2CCC(n3cc(C4(O)CCCC4)nn3)CC2)CC1 | 8.722 |
| Cc1cc(N2CCN(C(=O)CCc3scnc3C)CC2)cc(C)n1 | 13.55 |
| O=C(CCn1cncn1)N1CCC2(CC1)[C@H](O)C[C@@H]2OCCO | -12.21 |
| COc1ccccc1C1(CNc2nnc(C)c(C)c2C#N)CCCC1 | -5.07 |
| CCN(Cc1ccc(C)o1)C(=O)C(C)n1ccnc1C(C)C (stereo not drawn) | 103.3 |
| O=C(CN1CCOC1=O)N1CCc2nnc(-c3ccccc3)n2CC1 | 3.396 |
| COc1ccc(F)c(F)c1CN1CCN(CC(C)C)C(=O)C1C (stereo not drawn) | 1.65 |
| CCS(=O)(=O)N1CCc2cc(C(=O)N(C)C)c(NCC3CC3)nc2CC1 | 112.1 |
| Cc1cc(C[S+]([O-])CC(=O)Nc2c(C)cccc2C)no1 (stereo not drawn) | 4.503 |
| CC(C)N(CCSc1ncnc2[nH]ncc12)C(C)C | -23.68 |
| FC(F)Sc1ccc(NCc2nnc(C3CC3)o2)cc1 | -0.3922 |
| Cc1cnn(C2CN(C(C)c3nc(-c4ccccc4)no3)C2)c1 (stereo not drawn) | -0.8523 |
| O=C(O)c1cc(C2=CCCCC2)cc(S(=O)(=O)NCc2ccccn2)c1 | -10.69 |
| CCCc1cnc(C)nc1N1CCC2(CCCO2)CC1 | -4.323 |
| Cc1ccc(C(=O)N2CCC3(CCC(=O)N(CC(N)=O)C3)CC2)c(O)c1 | -8.417 |
| Cc1cc(CNc2cncc(C(=O)N(C)C)n2)c2[nH]c(C)c(C)c2c1 | 5.027 |
| COCc1nc(N(C)CCSc2ccccc2)c2cnn(C)c2n1 | -20.02 |
| CC(C)CN1CC[C@H](c2nnc(COc3ccc(F)cc3)o2)C1 | 3.256 |
| COCCNC(=O)[C@H]1CC[C@@H]2[C@@H](CCN2S(C)(=O)=O)O1 | -5.573 |
| Cn1cc(C(=O)N2CCCC(Cc3cnccn3)C2)cn1 (stereo not drawn) | 110.5 |
| CSc1ccc(NC(=O)COCc2ccccc2)nc1 | -20.64 |
| CNc1nc2c(s1)C(=O)CN(C(=O)[C@@H](N)Cc1cccc(OC)c1)C2 | 113.9 |

| SMILES | Percent Effect [%] |
| --- | --- |
| Cc1n[nH]c(C2CN(C(=O)c3ccc4c(c3)CCCC4)CCO2)n1 (stereo not drawn) | -29.36 |
| CCOCCCNC(=O)CN(c1cc(C)cc(C)c1)S(C)(=O)=O | 107.2 |
| CC(C)C(C)N(C)C(=O)COc1ccccc1C#N (stereo not drawn) | 106.3 |
| CC(C)NC(=O)CS(=O)(=O)c1cc2c(cc1Cl)OCCO2 | -3.378 |
| Cn1ccc(C(=O)N2CCC(Cc3cccc4ncccc34)C2)n1 (stereo not drawn) | 142.2 |
| CSCc1cccc(S(=O)(=O)N2CCSCC2)c1 | 9.116 |
| Cc1ccccc1C(C)NC(=O)Cc1c(C)nc2cc(=O)[nH]n2c1C (stereo not drawn) | -0.7333 |
| CC(O)CN1CCC(CNCc2cn(-c3ccccc3)nn2)CC1 (stereo not drawn) | 3.471 |
| Cc1cc(N2CCN(C(=O)c3cn(C)c4ccccc34)CC2)nc(C)n1 | 1.104 |
| CN(C)CC1CN(Cc2cccc(C(=O)N(C)C)c2)CCO1 (stereo not drawn) | 13.75 |
| O=C(O)C(F)(F)F.O=C(O)C(F)(F)F.c1csc(CN2CCO[C@H]3[C@H](OCCN4CCCC4)CC[C@@H]32)n1 | 6.605 |
| COCCN1CCC(NC(=O)NCC2(c3ccccc3)CC2)C1 (stereo not drawn) | -5.464 |
| CN1CCOC(C(=O)Nc2ccc3c(c2)nc(C(C)(C)C)n3C)C1 (stereo not drawn) | 1.099 |
| CCn1c(C2CCCN(Cc3cc(OC)cc(OC)c3)C2)nn(C)c1=O (stereo not drawn) | -1.28 |
| CCc1nc(CN(Cc2cccs2)CC2CCCO2)no1 (stereo not drawn) | 3.529 |
| Cc1ccc(C2NC(=O)c3cc(C(C)C)sc3N2)cc1 (stereo not drawn) | 93.7 |
| Cc1nc(CC2CCCN(Cc3nc4ccccc4c(=O)[nH]3)C2)no1 (stereo not drawn) | -3.308 |
| Cc1cc(C(=O)NC2CCCOc3cc(Cl)ccc32)n(C)n1 (stereo not drawn) | 104.1 |
| Cc1cc(NCCn2cccn2)n2ncnc2n1 | -4.993 |
| O=C(O)C(F)(F)F.O=C(c1cnccn1)N1C[C@@H]2CCN(c3cccnc3)C[C@@H]2C1 | -9.697 |
| O=C(Cc1cccs1)N1CCCC(CNS(=O)(=O)Cc2ccccc2)C1 (stereo not drawn) | -8.788 |
| c1cnc(CC2COCCN(C3CCCCC3)C2)cn1 (stereo not drawn) | 106.9 |
| c1ccc(Cc2noc(CNC3CCc4ncnn4C3)n2)cc1 (stereo not drawn) | -0.1669 |
| CCS(=O)(=O)c1ncc(CN2CCCC2)n1CCc1ccccc1 | 1.853 |
| CN(C)C(=O)C1CCc2nnc(C(C)(C)C)n21 (stereo not drawn) | 107 |
